Unmarked numbers belong to inactive results. For part of these data: Measured potencies and affinities stand elsewhere. The source made the active and inactive calls.

The conditions of assay [1]: Ebola virus entry assay, green fluorescence channel.
The conditions of assay [2]: Ebola virus entry assay, blue channel fluorescence.
The conditions of assay [3]: Ebola virus entry assay, green fluorescence channel. The source holds these as a separate data set.
For assay [4] the following is noted: Ebola virus entry assay, ratio channel readout.
For assay [5] the following is noted: Ebola virus entry assay, blue channel fluorescence. The source holds these as a separate data set.
For assay [6] the following is noted: Ebola virus entry assay, ratio channel.
The conditions of assay [7]: Ebola virus entry assay, green channel fluorescence.
For assay [8] the following is noted: Ebola virus entry assay, blue channel fluorescence. The source holds these as a separate data set.
For assay [9] the following is noted: Ebola virus entry assay, reporter ratio channel; AC50: Channel type: primary unless noted; outcome: Channel type: primary unless noted.
For assay [10] the following is noted: Ebola virus entry assay, blue channel (ratio component).
For efficacy in this document: 0% is about no effect.

`CC[N+](C)(C)c1cccc(O)c1`: the efficacy in [1] is -13.4%. Moreover, the compound was classed as inactive in [2], in assay [3], in [4], in assay [5], in assay [6] and in assay [7]. Also, the call in assay [8], in assay [9] and in assay [10] was inactive.

With `CC(C)Nc1cccnc1N1CCN(C(=O)c2cc3cc(NS(C)(=O)=O)ccc3[nH]2)CC1`, the efficacy in [1] was -26%. Moreover, the outcome in assay [2], in assay [3], in assay [4], in assay [5], in [6] and in assay [7] was inactive. In addition, the compound was called inactive in assay [8], in assay [9] and in assay [10].

By AC50 is commonly meant the concentration giving half of the maximal activity seen. As for `CCC(C)(C)C(=O)O[C@H]1C[C@@H](C)C=C2C=C[C@H](C)[C@H](CC[C@@H]3C[C@@H](O)CC(=O)O3)[C@H]21`, the efficacy in assay [1] is 37.4%. Also, the compound was called inactive in assay [2], in assay [3], in assay [4], in [5], in [7] and in [10]. The AC50 in assay [6] and in [9] was 7.08 µM (active) each time.

Regarding `CCN(CCO)CCCC(C)Nc1ccnc2cc(Cl)ccc12` (configuration not stated), the efficacy in assay [1] is 21.3%. In addition, the compound was classed as inactive in assay [2], in [3], in [4] and in assay [7]. The AC50 is 1.12 µM (active) in assay [5], 1.41 µM (active) in assay [6] and 1.41 µM (active) in assay [9].

As for `CCC1=C[C@@H]2CN(C1)Cc1c([nH]c3ccccc13)[C@@](C(=O)OC)(c1cc3c(cc1OC)N(C)[C@H]1[C@@](O)(C(=O)OC)[C@H](OC(C)=O)[C@]4(CC)C=CCN5CC[C@]31[C@@H]54)C2`, in assay [1], the efficacy is -100%. Further, the values for the AC50 in assay [2], in [5] and in [6] were 0.112 µM (active), 7.94 µM (active) and 2.51 µM (active), respectively. The call in [3], in assay [4], in [7] and in [10] was inactive. Further, the outcome in assay [9] was “inactive [Channel type: confirmation]”.

With `Nc1cccc2c1CN(C1CCC(=O)NC1=O)C2=O` (configuration not stated), in [1], the efficacy was 15.2%. For the same compound, the compound was called inactive in [2], in assay [3], in assay [4], in assay [5], in [6] and in [7]. For the same compound, the result in [9] and in [10] was inactive.

For `Oc1ccc(C2CNCCc3c2cc(O)c(O)c3Cl)cc1` (configuration not stated), in [1], the efficacy is 16.5%. The call in assay [2], in assay [3], in [4], in assay [5], in assay [6] and in [7] was inactive. For the same compound, the result in assay [9] was inactive.

`C=C(c1ccc(C(=O)O)cc1)c1cc2c(cc1C)C(C)(C)CCC2(C)C`: in assay [1], the efficacy is 22.5%. The compound was classed as inactive in [2], in [3], in assay [4], in assay [5], in assay [6] and in assay [7]. Further, the compound was classed as inactive in assay [8], in [9] and in assay [10].

Regarding `C#C[C@]1(O)CC[C@H]2[C@@H]3CCC4=Cc5oncc5C[C@]4(C)[C@H]3CC[C@@]21C`, the efficacy in [1] was 22.7%. Moreover, the outcome in [2], in assay [3], in [4] and in assay [7] was inactive. For the same compound, the AC50 in [5] is 7.94 µM (active); in [6], 6.31 µM (active); in assay [9], 6.31 µM (active).

For the compound `CNC1(C)C2CCC(C2)C1(C)C` (configuration not stated), in assay [1], the efficacy was 20.8%. In addition, the compound was classed as inactive in assay [2], in assay [3], in assay [4], in [6] and in [7]. Moreover, the AC50 in assay [5] is 39.8 µM (active); in [9] it was 35.5 µM (active).

As for `CN(C)CCOC(C)(c1ccccc1)c1ccccn1` (configuration not stated), in [1], the efficacy was 20.1%. The outcome in [2], in assay [3], in assay [4] and in assay [7] was inactive. Also, the AC50 in [5] was 15.8 µM (active); in [6], 14.1 µM (active); in [9] it was 14.1 µM (active).

With `CC(=O)N[C@@H](CS)C(=O)O`, in [1], the efficacy is -17.9%. For the same compound, the compound was classed as inactive in assay [2], in [3], in assay [4], in assay [5], in [6] and in [7]. Also, the compound was classed as inactive in assay [8], in assay [9] and in assay [10].

Consider `OC(Cn1cncn1)(Cn1cncn1)c1ccc(F)cc1F`, for which the efficacy in assay [1] was -11.5%. The call in assay [2], in assay [3], in [4], in assay [5], in assay [6] and in assay [7] was inactive. In addition, the compound was called inactive in [8], in assay [9] and in assay [10].

`COc1c(C)c2c(c(O)c1C/C=C(\C)CCC(=O)OCCN1CCOCC1)C(=O)OC2`: in assay [1], the efficacy was -9.5%. Further, the call in [2], in [3], in assay [4], in [5], in assay [6] and in assay [7] was inactive. For the same compound, the result in assay [9] and in assay [10] was inactive.

With `Nc1nc(N)c2nc(-c3ccccc3)c(N)nc2n1`, the efficacy in assay [1] is 17.5%. The outcome in assay [2], in [3], in assay [4], in assay [5], in assay [6] and in assay [7] was inactive. For the same compound, in assay [9], the result was inactive.

In the case of `CC[C@H](C)C(=O)O[C@H]1C[C@@H](C)C=C2C=C[C@H](C)[C@H](CC[C@@H]3C[C@@H](O)CC(=O)O3)[C@H]21`, the efficacy in assay [1] is 16.1%. Also, the result in assay [2], in assay [3], in [4], in assay [5], in [6] and in [7] was inactive. The outcome in assay [9] and in [10] was inactive.

On to `CCC1C(=O)OCC1Cc1cncn1C` (configuration not stated), for which, in [1], the efficacy is -25.5%. The call in [2], in assay [3], in assay [4], in assay [5], in assay [6] and in assay [7] was inactive. For the same compound, the compound was called inactive in assay [8], in assay [9] and in assay [10].

For `NNc1nncc2ccccc12`, the efficacy in assay [1] was -27.3%. The outcome in [2], in [3], in assay [4], in [5], in assay [6] and in [7] was inactive. For the same compound, the result in assay [9] and in assay [10] was inactive.

The record behind these values is PubChem BioAssay (NCATS).
